Test [1] can be described thus: Nuclear factor erythroid 2-related factor 2/antioxidant responsive element (Nrf2/ARE) small molecule agonists: qHTS cell viability counter screen in human keratinocytes (AID 1919968; active means well fitted curve in the direction sought with a large enough effect in the repeat runs; an effect the other way counts as inactive or inconclusive; further: nearly all actives have a fitted effect of over 55% in size; further: potency means the concentration at half of the fitted maximal effect). The essentials: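 Seed 1,500 KeratinoSens cells per well, then incubate 5 h at 37 C/5% CO2. Add compounds in DMSO and incubate 23 h. Add CellTiter-Fluor, wait 1 h and read fluorescence.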

The nature of test [2]: Nuclear factor erythroid 2-related factor 2/antioxidant responsive element (Nrf2/ARE) small molecule agonists: luciferase reporter gene qHTS assay in human keratinocytes (AID 1919969; further: nearly all actives have a fitted effect of over 35% in size). (In general: A reporter such as luciferase makes a cellular process visible.)
Test [3] has as its target Gonadotropin-releasing hormone receptor (Homo sapiens) (UniProt P30968). Description: Human gonadotropin-releasing hormone receptor (GnRHR) small molecule agonists, calcium flux assay in GnRHR-HEK293 cells (AID 1920063). Further: nearly all actives have a fitted effect of over 35% in size. The procedure, abridged:
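Cells: HEK293 stably expressing human GnRHR. Steps: overnight (18 h) culture, 1 h calcium dye loading at 37 C, compound addition, kinetic fluorescence read at 480/540 nm. Each compound tested at 15 concentrations in triplicate.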
In general terms: Calcium flux is commonly read through the fluorescence of an indicator in the cells.

Test [4] deals with KiSS-1 receptor (Homo sapiens) (UniProt Q969F8). Kind of test: Human kisspeptin (KISS1R) small molecule agonists, calcium flux assay in KISS1R-HEK293 cells (AID 1920064; active means well fitted curve in the direction sought with a large enough effect in the repeat runs; an effect the other way counts as inactive or inconclusive). The procedure, abridged:
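Cells plated and incubated 18 h; dye added, 1 h at 37 C; compounds in DMSO pinned in; signal read at 480/540 nm every second for 3 min. Each compound tested at 15 concentrations in triplicate.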

Test [5] in a line: G protein-coupled receptor (GPCR) small molecule agonists, calcium flux assay: HEK293 wild type cell line counter screen (AID 1920065). The procedure, abridged: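 Counter-screen of the Tox21 10K library for non-specific calcium release: dye-loaded cells received compounds in DMSO and were monitored by kinetic fluorescence (480/540 nm, 3 min). Fifteen concentrations, run in triplicate.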

Test [6] is described as follows: p53 small molecule agonists, cell-based qHTS assay with rat liver microsomes (AID 1963578). The essentials: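 p53RE-bla cells, 4,000/well, pre-incubated 5 h, then given compounds plus rat liver microsomes (0.5 mg/mL final) and NADPH (0.5 mg/mL final). Incubation 16 h at 37 C; beta-lactamase reporter read by LiveBLAzer fluorescence after 2 h at room temperature.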
On the technique in general: qHTS replaces the single test concentration by a dilution series.

Test [7] in a line: p53 small molecule agonists, cell-based qHTS assay with human liver microsomes: qHTS cell viability counter screen (AID 1963579). Further: nearly all actives have a fitted effect of over 45% in size. The essentials: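 p53RE-bla cells, 4,000/well, dosed 5 hours after plating, with human liver microsomes (0.5 mg/mL final) plus NADPH (0.5 mg/mL final), 16 hours at 37 C. Viability read as CellTiter-Glo luminescence after 30 min at room temperature.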

Test [8] in a line: p53 small molecule agonists, cell-based qHTS assay: qHTS cell viability counter screen (AID 1963581). Further: nearly all actives have a fitted effect of over 45% in size. The essentials: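 Cells: HCT-116 with p53 response element-driven beta-lactamase. Treatment: 16 h, 37 C, compounds in DMSO. Read: CellTiter-Glo luminescence after 30 min RT.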
Test [9] in a line: p53 small molecule agonists, cell-based qHTS assay (AID 1963582; active means well fitted activation curve with a large enough effect in the signal ratio in the repeat runs, not every such curve was filed as active; the % refers to the signal ratio). The essentials:
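Quantitative HTS in p53RE-bla cells: after a 5 h settling period, compounds delivered in DMSO were left on cells for 16 h at 37 C, and reporter induction was measured as fluorescence following 2 h substrate loading.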

For test [10], the target named is 5-hydroxytryptamine receptor 2A (Homo sapiens) (UniProt P28223). Kind of test: 5-hydroxytryptamine receptor 2A (HTR2A) small molecule agonists, cell-based qHTS assay (AID 1963587). Further: nearly all actives have a fitted effect of over 30% in size. The procedure, abridged:
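Kinetic calcium-flux fluorescence (2 min, 1 sec intervals) after compound addition in agonist mode. HTR2A-CHO cells were cultured 18 h, then dye-loaded 1 h at 37 C.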

Test [11] concerns the target Muscarinic acetylcholine receptor M1 (Homo sapiens) (UniProt P11229). Description: Cholinergic receptor muscarinic 1 (CHRM1) small molecule agonists, cell-based qHTS assay (AID 1963589). Further: nearly all actives have a fitted effect of over 35% in size. The essentials:
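Agonist-mode qHTS in CHO cells stably carrying human muscarinic M1. Intracellular calcium is tracked by fluorescence every second after compound transfer; each compound runs at 15 concentrations in three independent runs.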

Test [12] is described as follows: cAMP Responsive Elements (CRE) small molecule agonists, cell-based qHTS assay (AID 1963590). The essentials: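 Agonist mode qHTS in CRE-bla HEK 293T cells: compounds dosed from DMSO for 3 h at 37 C/5% CO2, followed by LiveBLAzer B/G FRET substrate for 2 h at room temperature.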
In test [13] the target is Beta-2 adrenergic receptor (Homo sapiens) (UniProt P07550). Kind of test: Adrenergic beta2 receptor (ADRB2) small molecule antagonists, cell-based qHTS assay (AID 1963592). Further: nearly all actives have a fitted effect of over 50% in size. Further: potency means the concentration at half of the fitted maximal effect. The essentials: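 Cells (CHO, stable ADRB2 overexpression) incubated 18-20hr at 37C; compounds added from DMSO; agonist mix (1nM isoproterenol, 100uM IBMX, 25uM Ro-20-1724) added; 0.5hr RT; d2-cAMP and anti-cAMP-cryptate added; 1hr RT; 665/615 nm read.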

Test [14] addresses D(2) dopamine receptor (Homo sapiens) (UniProt P14416). Kind of test: Dopamine D2 receptor (DRD2) small molecule antagonists, cell-based qHTS assay (AID 1963595; active means well fitted inhibition curve with a large enough effect in the signal ratio in the repeat runs, with a control signal flat; the % refers to the signal ratio; further: potency means the concentration at half of the fitted maximal effect). The essentials:
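HTRF cAMP read-out at 665 and 620 nm emission (340 nm excitation). Antagonist mode: compounds were tested against 12 nM quinpirole in DRD2-HEK293 cells, with 200 nM NKH477 raising cAMP and 0.1 mM Ro20-1724 blocking its breakdown.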

The nature of test [15]: p53 small molecule agonists, cell-based qHTS assay with rat liver microsomes: qHTS cell viability counter screen (AID 1963580). Further: nearly all actives have a fitted effect of over 45% in size. The essentials: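 Intracellular ATP, by CellTiter-Glo luminescence, defines viability. HCT-116 p53RE-bla cells, 4,000 per well, were compound-treated in the presence of rat liver microsomes and NADPH for 16 h at 37 C.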
Test [16] deals with 5-hydroxytryptamine receptor 2A (Homo sapiens) (UniProt P28223). Description: 5-hydroxytryptamine receptor 2A (HTR2A) small molecule antagonists, cell-based qHTS assay (AID 1963586). Further: nearly all actives have a fitted effect of over 45% in size. Further: potency means the concentration at half of the fitted maximal effect. The essentials:
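Antagonist-mode intracellular calcium assay: DOI (4 nM) added after 5 min compound pre-incubation at room temperature to dye-loaded HTR2A-CHO cells. Fluorescence followed for 3 min, sampled every second.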

Test [17] in a line: cAMP Responsive Elements (CRE) small molecule antagonists, cell-based qHTS assay (AID 1963591; active means well fitted inhibition curve with a large enough effect in the signal ratio in the repeat runs, not every such curve was filed as active; the % refers to the signal ratio). The essentials:
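Antagonist mode: test compounds are co-incubated with the adenylyl cyclase activator NKH477 (0.25 uM final) on CRE-bla HEK293T cells for 3 h at 37 °C, followed by LiveBLAzer substrate loading.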

Test [18] deals with D(2) dopamine receptor (Homo sapiens) (UniProt P14416). Description: Dopamine D2 receptor (DRD2) small molecule agonists, cell-based qHTS assay (AID 1963594). Further: nearly all actives have a fitted effect of over 35% in size. The procedure, abridged: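 cAMP accumulation in DRD2-HEK293 cells measured by HTRF after 1 h detection; compounds added 10 min before NKH477 (200nM […]) forskolin-analogue stimulation, 30 min at room temperature, with Ro20-1724 present at 0.1 mM final.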

Test [19] concerns the target Muscarinic acetylcholine receptor M1 (Homo sapiens) (UniProt P11229). Kind of test: Cholinergic receptor muscarinic 1 (CHRM1) small molecule antagonists, cell-based qHTS assay (AID 1963588). Further: nearly all actives have a fitted effect of over 40% in size. The essentials:
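CHRM1-CHO calcium-flux assay, antagonist mode. Cells were seeded 18 h, dye-loaded 1 h at 37 C and given compound for 5 min at RT, then acetylcholine was added at 50nM. FDSS fluorescence was read 3 min; 15 concentrations, three runs.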

For test [20], the target named is Beta-2 adrenergic receptor (Homo sapiens) (UniProt P07550). Description: Adrenergic beta2 receptor (ADRB2) small molecule agonists, cell-based qHTS assay (AID 1963593).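 Further: CHO cells stably overexpressing human ADRB2.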 The essentials: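 CHO cells stably over-expressing ADRB2 were plated overnight at 37C, then dosed with compounds plus a stimulation mix containing 100uM IBMX and 25uM Ro-20-1724 for 0.5hr at room temperature. cAMP was measured by HTRF competition, 1hr.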

Inconclusive results are not listed. The source made the active and inactive calls. Unless noted, the call rests on the fitted dose curve.

Muscarinic acetylcholine receptor M1 (Homo sapiens), sequence (P11229 whole entry, looked up): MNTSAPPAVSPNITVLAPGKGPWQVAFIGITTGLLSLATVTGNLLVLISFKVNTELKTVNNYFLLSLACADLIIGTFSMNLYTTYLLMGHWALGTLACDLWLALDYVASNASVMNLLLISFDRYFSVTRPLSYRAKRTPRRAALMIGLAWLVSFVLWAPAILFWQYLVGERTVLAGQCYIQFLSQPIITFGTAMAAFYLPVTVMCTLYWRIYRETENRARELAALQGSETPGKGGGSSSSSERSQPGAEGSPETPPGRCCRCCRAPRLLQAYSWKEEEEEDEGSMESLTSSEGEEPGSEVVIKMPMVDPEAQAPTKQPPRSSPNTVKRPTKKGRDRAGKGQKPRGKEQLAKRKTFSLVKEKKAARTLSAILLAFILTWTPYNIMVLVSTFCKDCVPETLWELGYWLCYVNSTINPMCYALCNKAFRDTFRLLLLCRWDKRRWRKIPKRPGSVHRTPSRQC
Gonadotropin-releasing hormone receptor (Homo sapiens), sequence (P30968 whole entry, looked up): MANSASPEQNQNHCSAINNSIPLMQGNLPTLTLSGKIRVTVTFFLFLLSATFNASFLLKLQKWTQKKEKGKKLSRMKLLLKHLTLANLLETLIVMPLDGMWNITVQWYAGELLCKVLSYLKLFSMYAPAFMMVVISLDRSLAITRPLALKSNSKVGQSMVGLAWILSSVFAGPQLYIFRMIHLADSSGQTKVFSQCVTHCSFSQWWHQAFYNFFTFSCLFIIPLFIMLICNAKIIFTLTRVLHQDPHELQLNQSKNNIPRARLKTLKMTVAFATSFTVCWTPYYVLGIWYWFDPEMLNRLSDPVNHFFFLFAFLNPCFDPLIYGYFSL
KiSS-1 receptor (Homo sapiens), sequence (Q969F8 whole entry, looked up): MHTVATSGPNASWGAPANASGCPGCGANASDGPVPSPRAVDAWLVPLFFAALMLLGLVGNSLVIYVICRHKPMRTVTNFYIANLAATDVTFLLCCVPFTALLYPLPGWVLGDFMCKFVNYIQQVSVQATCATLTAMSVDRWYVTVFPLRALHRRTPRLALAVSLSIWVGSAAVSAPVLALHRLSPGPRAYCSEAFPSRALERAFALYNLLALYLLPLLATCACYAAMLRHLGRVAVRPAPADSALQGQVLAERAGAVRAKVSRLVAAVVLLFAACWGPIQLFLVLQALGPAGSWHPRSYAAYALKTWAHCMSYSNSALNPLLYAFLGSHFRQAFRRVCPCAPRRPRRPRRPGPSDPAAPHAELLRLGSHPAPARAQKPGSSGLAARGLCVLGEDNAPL
Beta-2 adrenergic receptor (Homo sapiens), sequence (P07550 whole entry, looked up): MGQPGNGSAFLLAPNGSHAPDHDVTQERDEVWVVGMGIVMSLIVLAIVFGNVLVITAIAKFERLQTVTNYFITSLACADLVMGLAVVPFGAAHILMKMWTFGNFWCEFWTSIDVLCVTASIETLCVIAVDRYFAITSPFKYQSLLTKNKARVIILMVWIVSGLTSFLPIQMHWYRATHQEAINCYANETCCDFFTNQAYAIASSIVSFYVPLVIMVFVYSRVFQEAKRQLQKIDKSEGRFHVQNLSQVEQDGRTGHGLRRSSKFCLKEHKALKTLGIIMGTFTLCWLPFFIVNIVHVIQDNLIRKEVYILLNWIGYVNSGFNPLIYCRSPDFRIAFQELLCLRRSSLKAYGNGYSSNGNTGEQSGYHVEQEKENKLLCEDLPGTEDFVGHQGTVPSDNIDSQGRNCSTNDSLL
5-hydroxytryptamine receptor 2A (Homo sapiens), sequence (P28223 whole entry, looked up): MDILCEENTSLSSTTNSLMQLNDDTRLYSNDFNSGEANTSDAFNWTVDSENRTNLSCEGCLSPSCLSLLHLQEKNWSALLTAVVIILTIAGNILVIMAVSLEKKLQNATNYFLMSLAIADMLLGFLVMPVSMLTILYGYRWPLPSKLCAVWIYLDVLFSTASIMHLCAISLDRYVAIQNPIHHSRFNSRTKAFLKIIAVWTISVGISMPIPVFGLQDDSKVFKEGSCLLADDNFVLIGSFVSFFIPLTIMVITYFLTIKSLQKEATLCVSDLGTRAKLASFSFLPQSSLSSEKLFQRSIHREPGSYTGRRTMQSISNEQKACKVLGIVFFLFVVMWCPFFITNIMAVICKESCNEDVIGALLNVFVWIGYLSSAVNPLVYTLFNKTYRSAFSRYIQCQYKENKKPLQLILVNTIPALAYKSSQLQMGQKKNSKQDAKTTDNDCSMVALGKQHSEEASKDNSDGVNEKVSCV
D(2) dopamine receptor (Homo sapiens), sequence (P14416 whole entry, looked up): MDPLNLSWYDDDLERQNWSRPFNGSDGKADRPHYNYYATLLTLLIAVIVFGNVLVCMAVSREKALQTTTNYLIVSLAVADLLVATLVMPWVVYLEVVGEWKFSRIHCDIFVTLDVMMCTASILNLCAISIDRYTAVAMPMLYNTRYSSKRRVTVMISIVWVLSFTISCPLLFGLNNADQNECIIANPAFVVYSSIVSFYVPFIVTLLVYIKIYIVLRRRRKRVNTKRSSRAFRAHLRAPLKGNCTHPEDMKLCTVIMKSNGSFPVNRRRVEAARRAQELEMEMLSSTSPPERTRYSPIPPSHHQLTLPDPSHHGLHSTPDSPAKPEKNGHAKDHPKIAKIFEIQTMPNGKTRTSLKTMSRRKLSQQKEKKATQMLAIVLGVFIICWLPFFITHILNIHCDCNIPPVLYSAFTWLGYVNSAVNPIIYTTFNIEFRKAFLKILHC

On to `C[C@@H]1C[C@H]2[C@@H]3CCC4=CC(=O)C=C[C@]4(C)[C@@]3(F)[C@@H](O)C[C@]2(C)[C@@]1(O)C(=O)COC(=O)c1ccncc1`, for which the Potency entry in [1], in test [2], in [3], in [4], in [5] and in [6] was “inactive” each time. In addition, the Potency result in [7], in test [8], in test [9], in test [10], in [11] and in test [12] was “inactive” each time. In addition, the Potency result in test [13] and in [14] was “inactive” each time.
`CCN(Cc1ccccc1)c1ccccc1`: the Potency entry in test [1], in test [2], in test [3], in [4], in [5] and in [6] was “inactive” each time. Further, the Potency entry in [7], in test [15], in test [9], in test [16], in [11] and in test [12] was “inactive” in each case. The Potency entry in [17], in [13], in test [18] and in [14] was “inactive” throughout.
`COc1ccccc1N1CCN(CC(O)COc2cccc3ccccc23)CC1` (configuration not stated): the Potency entry in test [1], in [2], in [3], in test [4], in test [5] and in test [6] was “inactive” throughout. For the same compound, the Potency entry in test [15], in test [8], in [9], in [19], in test [11] and in test [12] was “inactive” in each case. The figures for the Potency in test [16], in test [13] and in [14] were 5.79 µM (active), 2.11 µM (active) and 33.5 µM (active), respectively.
Regarding `COC(=O)c1cc(Cl)ccc1[N+](=O)[O-]`, the Potency entry in test [1], in test [2], in test [3], in test [4], in test [5] and in test [6] was “inactive” throughout. In addition, the Potency result in test [15], in [8], in test [9], in test [16], in test [10] and in [19] was “inactive” each time. In addition, the Potency result in [11], in test [12], in test [13], in test [18] and in test [14] was “inactive” in each case.
For `O=C(CCCN1CCN(c2ccc(F)cc2)CC1)NC1c2ccccc2CSc2ccccc21` (configuration not stated), the Potency entry in test [1], in test [2], in test [3], in test [4], in test [5] and in test [6] was “inactive” throughout. Besides, the Potency entry in test [15], in test [8], in test [9], in test [10], in test [11] and in test [18] was “inactive” throughout. In test [13], the Potency was 7.5 µM (active).
As to `NC(=O)N1C(=O)C(C(=O)c2cc(Cl)cs2)c2cc(F)c(Cl)cc21` (configuration not stated), the Potency in test [1] was 24.3 µM (active). Besides, the Potency entry in test [2], in test [3], in [4], in [5], in test [6] and in test [7] was “inactive” each time. Moreover, the Potency result in test [15], in test [8], in [11], in test [18] and in test [14] was “inactive” each time.
With `Cc1ccc(C(=O)C(C)CN2CCCCC2)cc1` (configuration not stated), the Potency entry in test [1], in [2], in test [3], in test [4], in test [5] and in [6] was “inactive” each time. In addition, the Potency result in test [7], in [8], in test [9], in test [17], in [13] and in [18] was “inactive” each time.
Consider `Cc1coc2ccccc2c1=O`, for which the Potency entry in test [1], in [2], in test [3], in test [4], in test [5] and in [6] was “inactive” throughout. Moreover, the Potency result in [7], in test [15], in [9], in test [16], in test [10] and in test [19] was “inactive” each time. Besides, the Potency entry in test [11], in test [17], in [13], in test [20], in test [18] and in test [14] was “inactive” in each case.
